# Methyltransferases = Primary Screen for Target Class Profiling of Small Molecule Inhibitors of Methyltransferases. actives 3.9% (n = 25,000). calls only at 40 µM. purified enzyme, MTase-Glo SAH luminescence; hits give low values; call rule not given here
#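 Each enzyme was assayed with SAM and its substrate. SAH formation detected by MTase-Glo luminescence; single-point 40 uM screen[…].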
# Starred values were filed as active, the others as inactive; i = inactive; + = active, no number. Only a selection was taken, and hits are over-represented in it overall. % is scaled to controls: 0 for no effect and ±100 for the full control effect.
SMILES,Methyltransferases
CCc1ccc(C2c3cccn3-c3ccccc3CN2C(=O)Nc2ccc(Br)cc2)cc1 (stereo unspecified),i
Cc1ccc(C2c3cccn3-c3ccccc3CN2C(=O)Nc2ccc(C)cc2Cl)cc1 (stereo unspecified),i
CCC1c2cccn2-c2ccccc2CN1C(=O)Nc1ccc(C)cc1 (stereo unspecified),i
CCOC(=O)C1CCC(CNC(=O)N2Cc3ccccc3-n3cccc3C2c2ccc(F)cc2)CC1 (stereo unspecified),i
CC1CCCC(O)CC(=O)Cc2cc(O)cc(O)c2C(=O)O1 (stereo unspecified),i
CC1Oc2cc3c(-c4c(O)cc(O)c5c(O)c6c(cc45)OC(C)C(C)C6=O)c(O)cc(O)c3c(O)c2C(=O)C1C (stereo unspecified),+
CCCCN1[C@@H]2CC[C@H]1CC(OC(c1ccc(F)cc1)c1ccc(F)cc1)C2 (stereo partly specified),+
CN(Cc1cccc(-c2ccncc2)c1)C(=O)Oc1ccc(-c2ccc(C(N)=O)cc2)cc1,i
CC1c2cccn2-c2ccccc2CN1C(=O)NCc1ccco1 (stereo unspecified),i
COc1ccc(C2c3cccn3-c3ccccc3CN2C(=O)Nc2ccc(Br)cc2)cc1 (stereo unspecified),i
CCOC(=O)CNC(=O)N1Cc2ccccc2-n2cccc2C1c1ccccc1 (stereo unspecified),i
[Cl-].[Cl][Pt].[NH2-].[NH2-].c1ccncc1,+
COC1CCCC(C)OC(=O)Cc2cc(O)cc(O)c2C(=O)C1 (stereo unspecified),i
NCCc1c[nH]c2ccccc12,+
CN1CCc2cc(O)cc3c2[C@H]1Cc1ccc(O)c(O)c1-3,+
COC1CC(OC2CCC3(C=O)C(CCC4C3CCC3(C)C(C5=CC(=O)OC5)CCC43O)C2)OC(C)C1OC1OC(CO)C(O)C(O)C1O (stereo unspecified),i
CC(C)c1cccc(C(C)C)c1O,i
CC1CCCC(=O)CCC/C=C/c2cc(O)cc(O)c2C(=O)O1 (stereo unspecified),+
O=C(NCc1ccccc1)N1Cc2ccccc2-n2cccc2C1c1ccc(F)cc1 (stereo unspecified),i
CC(=O)OC1CC(O)C2(C)C(CC(OC(C)=O)C3(C)C2CCC2(C)C(c4ccoc4)C(=O)C4OC423)C1(C)C (stereo unspecified),i
Cc1cccc(C2c3cccn3-c3ccccc3CN2C(=O)Nc2ccccc2C)c1 (stereo unspecified),i
Cc1cc(C)cc(NC(=O)N2Cc3ccccc3-n3cccc3C2c2cccc(C)c2)c1 (stereo unspecified),i
CCCN1CCO[C@@H]2c3cc(O)ccc3OC[C@H]21,i
COc1ccc(C2c3cccn3-c3ccccc3CN2C(=O)NCc2ccc(F)cc2)cc1OC (stereo unspecified),i
C=C(C)C(=O)O[C@H]1[C@@H]2[C@H](C)C(=O)O[C@@H]2C[C@@H](C)[C@@H]2C=CC(=O)[C@]21C,i
SMILES,Methyltransferases
CCc1ccccc1NC(=O)N1Cc2ccccc2-n2cccc2C1c1cccs1 (stereo unspecified),i
C/C=C1/CN2CC[C@]34C(=Nc5ccccc53)[C@@H]2C[C@@H]1[C@H]4C(=O)OC,i
CSc1ccc(C2c3cccn3-c3ccccc3CN2C(=O)Nc2ccc(C)cc2C)cc1 (stereo unspecified),i
O=C(Nc1ccc(Br)cc1F)N1Cc2ccccc2-n2cccc2C1c1cccs1 (stereo unspecified),i
COc1ccc(C2c3cccn3-c3ccccc3CN2C(=O)NCc2ccc(C)cc2)cc1OC (stereo unspecified),i
CCOC(=O)CNC(=O)N1Cc2ccccc2-n2cccc2C1c1ccc(OC)cc1 (stereo unspecified),i
NCCc1ccc(O)cc1,+
COC1CC(OC2CCC3(C=O)C(CCC4C3CCC3(C)C(C5=CC(=O)OC5)CCC43O)C2)OC(C)C1O (stereo unspecified),i
O=C(Nc1ccccc1C(F)(F)F)N1Cc2ccccc2-n2cccc2C1c1cccs1 (stereo unspecified),i
CCOc1ccc(NC(=O)N2Cc3ccccc3-n3cccc3C2c2ccc(OCC)cc2)cc1 (stereo unspecified),i
CCCNC(=O)N1Cc2ccccc2-n2cccc2C1c1cccc(C)c1 (stereo unspecified),i
COc1ccc(C2c3cccn3-c3ccccc3CN2C(=O)Nc2ccc(C)cc2C)cc1OC (stereo unspecified),i
CSc1ccc(C2c3cccn3-c3ccccc3CN2C(=O)Nc2ccc3c(c2)OCCO3)cc1 (stereo unspecified),i
CCCN1CC[C@@H]2c3cc(O)ccc3CC[C@@H]21,+
COc1cccc(NC(=O)N2Cc3ccccc3-n3cccc3C2c2cccc(C)c2)c1 (stereo unspecified),i
C=C(CO)C(=O)O[C@H]1CC(=C)[C@@H]2C[C@H](O)C(=C)[C@@H]2[C@H]2OC(=O)C(=C)[C@@H]21,+
CSc1ccc(C2c3cccn3-c3ccccc3CN2C(=O)Nc2cccc(C(F)(F)F)c2)cc1 (stereo unspecified),i
Cc1cccc(C2c3cccn3-c3ccccc3CN2C(=O)Nc2cccc(Br)c2)c1 (stereo unspecified),i
CCOc1ccc(Oc2ccc(OCc3cc(F)ccc3F)cc2)c(N)c1,i
CNc1ccc2oc(C[C@H]3O[C@@]4(CC[C@H]3C)O[C@H]([C@H](C)C(=O)c3ccc[nH]3)[C@H](C)C[C@H]4C)nc2c1C(=O)O,+
CCOCCCNC(=O)N1Cc2ccccc2-n2cccc2C1c1ccc(OC)cc1 (stereo unspecified),i
COc1cc(O)c2c(c1)CCC[C@@H](O)[C@H](O)C(=O)/C=C\C[C@H](C)OC2=O,i
Cc1ccccc1NC(=O)N1Cc2ccccc2-n2cccc2C1c1ccccc1Cl (stereo unspecified),i
CCOc1ccc(C2c3cccn3-c3ccccc3CN2C(=O)Nc2ccc(C)cc2)cc1 (stereo unspecified),i
Cc1ccc(NC(=O)N2Cc3ccccc3-n3cccc3C2c2ccc(Cl)cc2)cc1C (stereo unspecified),i
SMILES,Methyltransferases
N[C@H]1[C@H](O)[C@@H](N2CCCCC2)[C@@H]2OC[C@H]1O2,i
O=C(O)C1=NOC2CN(CC3CCCCC3)CC12 (stereo unspecified),i
CCOc1ccc(C2c3cccn3-c3ccccc3CN2C(=O)Nc2ccc(F)c(Cl)c2)cc1 (stereo unspecified),i
COc1ccc(C2c3cccn3-c3ccccc3CN2C(=O)NCc2cccc(OC)c2)cc1 (stereo unspecified),i
CC(=O)C1CCC2C3CCC4C[C@@H](O)CCC4(C)C3CCC12C (stereo partly specified),i
Cc1cccc(C2c3cccn3-c3ccccc3CN2C(=O)Nc2ccc(C)cc2Cl)c1 (stereo unspecified),i
Cc1[nH]nc2ccc(-c3cncc(OC[C@@H](N)Cc4c[nH]c5ccccc45)c3)cc12,+
C/C=C(/C)C1C=CC2CC(C)CC(C)C2C1/C(O)=C1\C(=O)NC(CC(C)(O)C(=O)O)C1=O (stereo unspecified),i
CCc1ccc(NC(=O)N2Cc3ccccc3-n3cccc3C2c2cccc(Cl)c2)cc1 (stereo unspecified),i
CCOP(=O)(OCC)Oc1ccc2c(C)cc(=O)oc2c1,i
COc1cccc(NC(=O)N2Cc3ccccc3-n3cccc3C2c2ccc(C)cc2)c1 (stereo unspecified),i
CN1C(=O)[C@]23CC4C(C)(C)[C@@]5(C[C@@]41CN2CC[C@@]3(C)O)C(=O)Nc1c5ccc2c1OC=CC(C)(C)O2 (stereo partly specified),i
